Drawing on PMC7819943, “Rice protein-binding microarrays: a tool to detect cis-acting elements near promoter regions in rice”, this text covers binding signal for 54 sequences.

Whole data set: some 39,000 sequences, median “fluorescence intensity (a.u.)” near 4,300, cut for the highest 2% near 39,000. This is one part of a sample in which the highest values are shown more often than they occur.

The target in this assay is T1, OsSMF1 (Oryza sativa, UniProt Q6ZLB0 1-436).
T1 sequence: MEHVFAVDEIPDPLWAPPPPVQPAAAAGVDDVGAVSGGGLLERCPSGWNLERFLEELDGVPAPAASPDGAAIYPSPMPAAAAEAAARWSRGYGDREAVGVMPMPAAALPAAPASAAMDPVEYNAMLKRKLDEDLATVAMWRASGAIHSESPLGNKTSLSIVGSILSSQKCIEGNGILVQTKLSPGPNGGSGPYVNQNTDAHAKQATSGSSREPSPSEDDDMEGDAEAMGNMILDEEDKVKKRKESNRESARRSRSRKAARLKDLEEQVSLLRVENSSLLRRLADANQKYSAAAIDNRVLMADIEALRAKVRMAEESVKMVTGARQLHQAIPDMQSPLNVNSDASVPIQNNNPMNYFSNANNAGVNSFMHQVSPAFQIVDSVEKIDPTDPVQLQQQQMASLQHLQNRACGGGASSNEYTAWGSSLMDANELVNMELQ
The assay can be described thus: protein-binding microarray (RPBM); PBS, 2% BSA, 51.3 ng/ul salmon testes DNA, 50 uM zinc acetate, 200 nM TF, 25 C, 1 h; high values mean tight binding. The note with it: protein: recombinant; tags: N-terminal polyhistidine and DsRed monomer fusion (pET32a); chain copies: 2; label: CyDye5-dUTP incorporated in the synthesized complementary strand; 3' TTTTT single-stranded linker to array surface; dsDNA, one strand shown. Summed up:
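Per-feature fluorescence intensity (arbitrary units), read on an Axon 4000B scanner, is the binding signal. Transcription factors carrying an N-terminal polyhistidine tag and DsRed fusion were expressed in E. coli BL21-CodonPlus and purified on Ni–NTA. A custom Agilent array, made double-stranded by primer extension with Cy5-dUTP and blocked with 2% BSA, was incubated with 200 nM protein in PBS, 2% BSA, salmon testes DNA and 50 µM zinc acetate at 25 °C for 1 h and then washed.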
As for “TCACATGATGTCTTGGATGTTGTGTAGAAATTCTCTTTCCCGGAGTCACCTAGTGCAG”, the binding signal was 3560 fluorescence intensity (a.u.).

Regarding “GCGAAGAACGCTTGCACTTGTGTGCAGCGACGCGCGAATTCGGAGTCACCTAGTGCAG”, the binding signal was 4440 fluorescence intensity (a.u.). Take “TTTCTTTTCTTCTTTCCTTCTCCCCACGGAGGTGTACGTACGGAGTCACCTAGTGCAG”: the binding signal was 3440 fluorescence intensity (a.u.). On to “CGACTACGAGACGCGAGGTTGAAGACAAGTAAGTACTCCTCGGAGTCACCTAGTGCAG”, for which the binding signal was 65500 fluorescence intensity (a.u.). In the case of “TGAGCACCTCATCCACGCGTCATGCATCTGTGTCGGGGCTCGGAGTCACCTAGTGCAG”, the binding signal was 45200 fluorescence intensity (a.u.). Consider “CTCCAGGAGGGGTGGAGTTGGAGCTGGAGCTGTGACAAACCGGAGTCACCTAGTGCAG”, for which the binding signal was 12800 fluorescence intensity (a.u.). With “GTTGTCAGTTGGATAGAACCAGTCCAGGAACGTGTGGCCCCGGAGTCACCTAGTGCAG”, the binding signal is 3240 fluorescence intensity (a.u.). Turning to “CTCAAAACCACACCGTTAAATGTTTTACCCTACTCTCGTACGGAGTCACCTAGTGCAG”, the binding signal was 39200 fluorescence intensity (a.u.). The same measure for “GCGGCGCCTCCGGGAAGCGCGGCGCCGCGTCCTCCTCCTCCGGAGTCACCTAGTGCAG”: 3170 fluorescence intensity (a.u.); for “TTTTAATCCGAGTTTCAGACCACGATGGCCATTTGTTTCGCGGAGTCACCTAGTGCAG”: 3460 fluorescence intensity (a.u.). In the case of “TTGGGCGAGGTAGAGGCGGCGCCGGTGTCATCACCGTCGTCGGAGTCACCTAGTGCAG”, the binding signal is 5140 fluorescence intensity (a.u.).

On to “GTCCAATTTAATGCTGACGTTGCTGATGGAATGCCGTGGACGGAGTCACCTAGTGCAG”, for which the binding signal was 10500 fluorescence intensity (a.u.). On to “CATGTCGACATGTTCACAAGCGGTACCAAGAGTCAAGACACGGAGTCACCTAGTGCAG”, for which the binding signal is 45800 fluorescence intensity (a.u.).

“AATCAATACAAAGTCTGAAAGCCATTATGGTGGCAGTAATCGGAGTCACCTAGTGCAG”: the binding signal is 61300 fluorescence intensity (a.u.). As for “AAGCTAGTACAAGATGCGAAATGTCGTCAGATTCAGAGATCGGAGTCACCTAGTGCAG”, the binding signal is 3580 fluorescence intensity (a.u.). “GAGCTCCACCTCCTCGCGTGCCCACGCCATCCATGGCTTCCGGAGTCACCTAGTGCAG”: the binding signal is 4500 fluorescence intensity (a.u.). For the sequence “TACTTTAAATGTGTGTCCGTATATCCGATGTGACACGCCACGGAGTCACCTAGTGCAG”, the binding signal is 3870 fluorescence intensity (a.u.).

As to “AATCGCGAGATATCCACGTGAGATTGCGCAGCGAGACGCGCGGAGTCACCTAGTGCAG”, the binding signal was 5140 fluorescence intensity (a.u.). “TCCTTCGATTCCAAGCATATAGTAATATATGACACGATGCCGGAGTCACCTAGTGCAG”: the binding signal was 5000 fluorescence intensity (a.u.). The same measure for “AACAAGTGTGTTGGTGGTGGTGGAAGTTGTTACAGAATTGCGGAGTCACCTAGTGCAG”: 3470 fluorescence intensity (a.u.). Regarding “TTCAGCCTGTCATCGTCAATTCGTCATCAGTTCATCGCTCCGGAGTCACCTAGTGCAG”, the binding signal is 5390 fluorescence intensity (a.u.).

For the sequence “TTAAATGAATCATTTTGTTCCTATTTCTAAAATAAACTATCGGAGTCACCTAGTGCAG”, the binding signal was 3380 fluorescence intensity (a.u.). Consider “TCTAACCCCGCCTGCAGATCCGCTCCATCGATTCCCTCCCCGGAGTCACCTAGTGCAG”, for which the binding signal was 31700 fluorescence intensity (a.u.). In the case of “ATTGTTTAGTATTGCGTTATGTTATGTTACTTTTGATACACGGAGTCACCTAGTGCAG” it was 14400 fluorescence intensity (a.u.); in that of “GCGCGTTGCTGCTGACTCCGGAGCAAAATCGAGCGAGCGCCGGAGTCACCTAGTGCAG”, 3360 fluorescence intensity (a.u.). As for “TTGTTGAAGCAGTTTAATGTTAATAGTATACTAACATTAACGGAGTCACCTAGTGCAG”, the binding signal is 28600 fluorescence intensity (a.u.).

As for “GCGGCGCGACAGCGACAAAGCGCACGCGCGCGGCGAGCTGCGGAGTCACCTAGTGCAG”, the binding signal is 30800 fluorescence intensity (a.u.).

With “ACGCGCGGGCGTGGCTGACGTGGCCCGGAGAAGGCGGAGGCGGAGTCACCTAGTGCAG”, the binding signal is 5770 fluorescence intensity (a.u.). The same measure for “CACCAGGCACCGACTGCCGTAGTGTCACCGGCCACAGTGCCGGAGTCACCTAGTGCAG”: 3220 fluorescence intensity (a.u.); for “AATTGCTATGGTTACACCCGGCCGAAGCAAAGTCACCACTCGGAGTCACCTAGTGCAG”: 3520 fluorescence intensity (a.u.). With “TTAGTATTTAAAATTTAAAAGCAAAGTCATTCTCCTTCTACGGAGTCACCTAGTGCAG”, the binding signal is 8610 fluorescence intensity (a.u.). For “GCGCGCGCGCGCGGGCATAGGCGACGCCGCGACGGTGCGGCGGAGTCACCTAGTGCAG”, the binding signal is 3890 fluorescence intensity (a.u.). As to “GGAAAGTGGACAATTAAATCAAGCGATGATGTGGATGTGGCGGAGTCACCTAGTGCAG”, the binding signal is 5830 fluorescence intensity (a.u.).

With “GAAAATTTGAGCAAAATTTAGTTGAATTTGAACAAATATTCGGAGTCACCTAGTGCAG”, the binding signal was 6670 fluorescence intensity (a.u.).

As for “TATGCGTGGGTCACTGGGCCCACACGTCATCCTCACGTGGCGGAGTCACCTAGTGCAG”, the binding signal is 49000 fluorescence intensity (a.u.). With “ATCTTGATATCTGCAACATAAAATGTAACATCAGATTTAACGGAGTCACCTAGTGCAG”, the binding signal is 39500 fluorescence intensity (a.u.). The same measure for “TCCAAGAAAGAAAGGAGAATTATCCGGCAGTTTCAGAGGTCGGAGTCACCTAGTGCAG”: 22200 fluorescence intensity (a.u.); for “GGCAACCGCCCTTAAGGTGTGAGACAGCACGACAACGCCCCGGAGTCACCTAGTGCAG”: 3690 fluorescence intensity (a.u.). With “CATTTCATATCAGAAGTGTGATCACTGTAACCCGCGGCGCCGGAGTCACCTAGTGCAG”, the binding signal was 64500 fluorescence intensity (a.u.). As for “TCCCGCCACAAGCAACCAAGAAATCAAGAAACCGTTTCAGCGGAGTCACCTAGTGCAG”, the binding signal was 19600 fluorescence intensity (a.u.). In the case of “GCTATATATTTGTTGATCAGCTAGGCTGTCAGCAGTTTAGCGGAGTCACCTAGTGCAG”, the binding signal was 3650 fluorescence intensity (a.u.). “GAAATCTAATTTTATCCACGAGACTATAGTGAGCCTACTCCGGAGTCACCTAGTGCAG”: the binding signal was 39700 fluorescence intensity (a.u.). Regarding “GAAATCTGAACAACCAAGTTACTACTGTACTTATGTTAGTCGGAGTCACCTAGTGCAG”, the binding signal was 20700 fluorescence intensity (a.u.).

Turning to “TAGCAAGAGACCTTGTTGAGCATGTCATCAATGTCAAGTGCGGAGTCACCTAGTGCAG”, the binding signal was 4150 fluorescence intensity (a.u.). In the case of “ATTCCTATCATTGGAGTATGTGTGCACGTCATTAGTGCCACGGAGTCACCTAGTGCAG” it was 6500 fluorescence intensity (a.u.); in that of “ACTTGATCAGCACACTCTGGTGACATGACAGCTGTAAAGTCGGAGTCACCTAGTGCAG”, 4180 fluorescence intensity (a.u.). Regarding “CGGAGGGATTCGATTTGGAAGGAATTGGATTCGGAGTTGACGGAGTCACCTAGTGCAG”, the binding signal is 33200 fluorescence intensity (a.u.). The same measure for “TATAATTGCTACGTAAGCGCCACGTCAATGCCATGTCAGACGGAGTCACCTAGTGCAG”: 15700 fluorescence intensity (a.u.); for “AGAAGACAACAGTGAGGAACTGAGGACACGTGTACTTGGACGGAGTCACCTAGTGCAG”: 12600 fluorescence intensity (a.u.); for “CTAGGTCAACACCGCCATGTCAGCGCCACGTCAGCGAAACCGGAGTCACCTAGTGCAG”: 28700 fluorescence intensity (a.u.).

“AATCTATATGTTATCGTCCTCCTCTTGCGTGTGGCTAGTTCGGAGTCACCTAGTGCAG”: the binding signal is 3750 fluorescence intensity (a.u.).

“GATTCGCGTCCTCCGTTTGCTTCGCTTCTTCTTCTAGAACCGGAGTCACCTAGTGCAG”: the binding signal is 3490 fluorescence intensity (a.u.). For the sequence “TGTACACGCGCAGGGCGGCCCTGGCGTTGCTGACGTGGCGCGGAGTCACCTAGTGCAG”, the binding signal is 42500 fluorescence intensity (a.u.).

Take “AAGCTAGTCACACATCACCATCACACACACCAAGCCACACCGGAGTCACCTAGTGCAG”: the binding signal was 4460 fluorescence intensity (a.u.).
